Assay results from ChEMBL document CHEMBL1961873, “Compounds: GSK PKIS; Assays: Nanosyn kinase panel” (2012).

Key:
[1] = biological target: Sphingosine kinase 1 (Homo sapiens) (UniProt Q9NYA1); conditions: at 1 µM;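 note: mean SPHK1 inhibition value reported from the GSK PKIS kinase panel screen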
[2] = biological target: T1, Sphingosine kinase 2 (Homo sapiens) (UniProt Q9NRA0); conditions: at 0.1 µM
T1 sequence (whole entry): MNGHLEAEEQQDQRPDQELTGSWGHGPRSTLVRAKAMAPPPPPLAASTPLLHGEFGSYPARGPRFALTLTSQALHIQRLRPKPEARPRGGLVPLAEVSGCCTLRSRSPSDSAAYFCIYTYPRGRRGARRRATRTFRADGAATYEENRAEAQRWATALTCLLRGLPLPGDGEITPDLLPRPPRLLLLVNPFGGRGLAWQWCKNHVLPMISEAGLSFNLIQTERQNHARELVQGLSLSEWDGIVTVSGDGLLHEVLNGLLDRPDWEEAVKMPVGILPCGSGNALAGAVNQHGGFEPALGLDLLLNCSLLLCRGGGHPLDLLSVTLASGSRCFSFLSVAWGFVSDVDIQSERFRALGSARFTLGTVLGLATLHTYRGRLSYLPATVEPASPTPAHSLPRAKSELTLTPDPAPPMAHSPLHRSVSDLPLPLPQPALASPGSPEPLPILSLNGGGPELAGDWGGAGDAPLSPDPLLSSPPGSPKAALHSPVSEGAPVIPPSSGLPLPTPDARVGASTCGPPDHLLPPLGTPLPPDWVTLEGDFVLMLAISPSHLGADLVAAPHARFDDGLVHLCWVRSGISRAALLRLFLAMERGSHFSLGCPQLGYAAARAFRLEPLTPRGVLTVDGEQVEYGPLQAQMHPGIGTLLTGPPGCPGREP

[3] = biological target: T1, Sphingosine kinase 2 (Homo sapiens); conditions: at 1 µM
[4] = biological target: Casein kinase II subunit alpha (Homo sapiens) (UniProt P68400); conditions: at 0.1 µM
Chain of Casein kinase II subunit alpha (Homo sapiens) (P68400 whole entry, looked up): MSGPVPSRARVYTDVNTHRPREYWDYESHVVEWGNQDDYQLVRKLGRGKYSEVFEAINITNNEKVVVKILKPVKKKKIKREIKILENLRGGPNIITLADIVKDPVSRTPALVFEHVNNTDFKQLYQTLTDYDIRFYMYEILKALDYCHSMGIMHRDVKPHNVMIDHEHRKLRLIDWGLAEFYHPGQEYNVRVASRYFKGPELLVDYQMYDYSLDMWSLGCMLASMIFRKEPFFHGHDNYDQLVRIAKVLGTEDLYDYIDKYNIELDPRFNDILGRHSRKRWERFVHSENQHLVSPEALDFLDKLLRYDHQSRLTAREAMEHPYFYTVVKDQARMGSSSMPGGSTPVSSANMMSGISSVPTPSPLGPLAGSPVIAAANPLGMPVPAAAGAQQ

[5] = biological target: Casein kinase II subunit alpha (Homo sapiens) (UniProt P68400); conditions: at 1 µM
[6] = biological target: T2, Inhibitor of nuclear factor kappa-B kinase subunit alpha (Homo sapiens) (UniProt O15111); conditions: at 0.1 µM
T2 sequence (whole entry): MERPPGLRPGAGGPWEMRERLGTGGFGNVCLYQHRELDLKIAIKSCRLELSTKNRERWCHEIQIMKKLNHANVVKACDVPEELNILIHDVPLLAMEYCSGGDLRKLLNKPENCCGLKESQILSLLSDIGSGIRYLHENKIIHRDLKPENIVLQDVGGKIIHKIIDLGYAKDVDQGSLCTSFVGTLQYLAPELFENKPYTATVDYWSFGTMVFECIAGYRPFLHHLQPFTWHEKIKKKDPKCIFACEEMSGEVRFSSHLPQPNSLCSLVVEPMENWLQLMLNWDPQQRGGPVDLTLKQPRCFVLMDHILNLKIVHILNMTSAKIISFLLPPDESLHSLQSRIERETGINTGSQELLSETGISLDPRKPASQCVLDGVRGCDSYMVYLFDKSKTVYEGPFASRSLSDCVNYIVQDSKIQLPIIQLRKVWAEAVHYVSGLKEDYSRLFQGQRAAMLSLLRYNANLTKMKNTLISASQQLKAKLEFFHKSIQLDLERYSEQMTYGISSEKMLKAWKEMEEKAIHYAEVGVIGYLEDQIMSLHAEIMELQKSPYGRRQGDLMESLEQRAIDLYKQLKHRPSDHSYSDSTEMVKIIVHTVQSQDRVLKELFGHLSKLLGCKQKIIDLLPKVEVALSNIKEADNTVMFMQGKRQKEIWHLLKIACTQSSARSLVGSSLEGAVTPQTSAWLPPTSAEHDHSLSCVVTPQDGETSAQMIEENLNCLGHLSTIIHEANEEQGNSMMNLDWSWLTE

[7] = biological target: T2, Inhibitor of nuclear factor kappa-B kinase subunit alpha (Homo sapiens); conditions: at 1 µM
[8] = biological target: T3, Inhibitor of nuclear factor kappa-B kinase subunit beta (Homo sapiens) (UniProt O14920); conditions: at 0.1 µM
T3 sequence (whole entry): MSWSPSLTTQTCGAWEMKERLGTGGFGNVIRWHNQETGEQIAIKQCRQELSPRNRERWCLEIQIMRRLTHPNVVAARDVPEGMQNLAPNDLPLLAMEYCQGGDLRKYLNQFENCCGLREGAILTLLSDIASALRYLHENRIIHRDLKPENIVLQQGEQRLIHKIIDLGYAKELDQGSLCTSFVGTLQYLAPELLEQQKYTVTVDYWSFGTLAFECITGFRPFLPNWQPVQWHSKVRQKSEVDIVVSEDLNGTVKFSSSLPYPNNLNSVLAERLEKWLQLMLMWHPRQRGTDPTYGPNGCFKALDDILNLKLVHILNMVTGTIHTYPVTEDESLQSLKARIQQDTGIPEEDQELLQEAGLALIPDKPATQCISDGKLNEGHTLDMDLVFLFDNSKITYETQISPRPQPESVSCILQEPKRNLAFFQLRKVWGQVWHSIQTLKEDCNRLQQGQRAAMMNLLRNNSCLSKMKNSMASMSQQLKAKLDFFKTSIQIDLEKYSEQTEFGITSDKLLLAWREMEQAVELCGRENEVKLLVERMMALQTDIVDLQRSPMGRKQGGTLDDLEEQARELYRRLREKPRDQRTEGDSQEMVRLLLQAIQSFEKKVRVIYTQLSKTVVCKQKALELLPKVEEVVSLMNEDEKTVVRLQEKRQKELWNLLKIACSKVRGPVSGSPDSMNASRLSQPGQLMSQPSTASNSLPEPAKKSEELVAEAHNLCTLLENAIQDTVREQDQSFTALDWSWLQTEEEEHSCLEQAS

[9] = biological target: T3, Inhibitor of nuclear factor kappa-B kinase subunit beta (Homo sapiens); conditions: at 1 µM
[10] = biological target: T4, Inhibitor of nuclear factor kappa-B kinase subunit epsilon (Homo sapiens) (UniProt Q14164); conditions: at 0.1 µM
T4 sequence (whole entry): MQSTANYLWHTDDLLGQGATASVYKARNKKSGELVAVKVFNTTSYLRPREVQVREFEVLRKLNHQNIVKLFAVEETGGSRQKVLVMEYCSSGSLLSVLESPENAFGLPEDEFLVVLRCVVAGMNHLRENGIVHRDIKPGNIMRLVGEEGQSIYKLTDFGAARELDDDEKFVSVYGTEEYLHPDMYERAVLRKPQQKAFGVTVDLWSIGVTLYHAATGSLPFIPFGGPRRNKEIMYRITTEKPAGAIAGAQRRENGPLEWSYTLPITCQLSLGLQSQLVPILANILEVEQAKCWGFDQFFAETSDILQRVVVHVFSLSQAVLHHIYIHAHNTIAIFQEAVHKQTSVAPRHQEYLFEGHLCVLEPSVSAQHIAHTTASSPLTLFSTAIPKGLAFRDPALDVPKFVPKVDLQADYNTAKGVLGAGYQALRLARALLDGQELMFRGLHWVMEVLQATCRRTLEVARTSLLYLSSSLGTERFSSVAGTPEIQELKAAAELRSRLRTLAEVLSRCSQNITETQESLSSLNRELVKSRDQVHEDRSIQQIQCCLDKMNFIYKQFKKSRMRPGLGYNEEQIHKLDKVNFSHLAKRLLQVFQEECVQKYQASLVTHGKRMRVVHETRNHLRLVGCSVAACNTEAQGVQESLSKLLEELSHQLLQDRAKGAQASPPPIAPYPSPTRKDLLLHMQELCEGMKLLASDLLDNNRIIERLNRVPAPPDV

[11] = biological target: T4, Inhibitor of nuclear factor kappa-B kinase subunit epsilon (Homo sapiens); conditions: at 1 µM
[12] = biological target: T5, Serine/threonine-protein kinase Nek1 (Homo sapiens) (UniProt Q96PY6); conditions: at 0.1 µM
T5 sequence (whole entry): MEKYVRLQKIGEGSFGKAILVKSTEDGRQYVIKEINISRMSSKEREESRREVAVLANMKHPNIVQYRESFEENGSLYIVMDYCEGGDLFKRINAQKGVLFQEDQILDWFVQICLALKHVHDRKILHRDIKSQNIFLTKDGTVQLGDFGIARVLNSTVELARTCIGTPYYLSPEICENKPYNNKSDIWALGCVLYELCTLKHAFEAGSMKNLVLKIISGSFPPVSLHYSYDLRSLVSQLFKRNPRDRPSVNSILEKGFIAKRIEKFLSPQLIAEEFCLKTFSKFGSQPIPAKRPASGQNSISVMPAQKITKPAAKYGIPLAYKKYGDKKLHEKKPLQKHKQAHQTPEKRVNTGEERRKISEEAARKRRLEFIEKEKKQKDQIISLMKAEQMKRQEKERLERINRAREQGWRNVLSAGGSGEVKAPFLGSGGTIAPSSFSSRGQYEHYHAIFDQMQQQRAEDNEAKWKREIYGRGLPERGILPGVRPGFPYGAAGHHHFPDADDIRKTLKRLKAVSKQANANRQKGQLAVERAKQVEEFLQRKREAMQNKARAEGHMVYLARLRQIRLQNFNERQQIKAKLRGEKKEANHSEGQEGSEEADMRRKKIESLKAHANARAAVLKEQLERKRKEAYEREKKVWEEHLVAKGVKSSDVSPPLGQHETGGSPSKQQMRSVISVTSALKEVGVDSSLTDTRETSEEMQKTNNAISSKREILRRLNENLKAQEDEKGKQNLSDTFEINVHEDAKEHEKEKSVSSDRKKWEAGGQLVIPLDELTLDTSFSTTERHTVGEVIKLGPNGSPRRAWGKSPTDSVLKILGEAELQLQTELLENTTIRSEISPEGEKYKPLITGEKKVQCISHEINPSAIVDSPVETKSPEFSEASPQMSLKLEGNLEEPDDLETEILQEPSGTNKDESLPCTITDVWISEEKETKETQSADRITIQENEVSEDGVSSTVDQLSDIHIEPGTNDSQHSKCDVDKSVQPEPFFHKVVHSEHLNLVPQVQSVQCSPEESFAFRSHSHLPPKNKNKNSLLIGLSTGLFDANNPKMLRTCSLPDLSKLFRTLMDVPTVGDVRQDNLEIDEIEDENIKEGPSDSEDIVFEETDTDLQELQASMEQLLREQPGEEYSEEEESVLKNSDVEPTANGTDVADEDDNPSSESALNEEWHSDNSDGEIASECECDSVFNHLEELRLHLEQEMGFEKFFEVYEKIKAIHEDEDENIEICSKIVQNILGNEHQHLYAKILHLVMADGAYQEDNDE

[13] = biological target: T5, Serine/threonine-protein kinase Nek1 (Homo sapiens); conditions: at 1 µM
[14] = biological target: T6, Serine/threonine-protein kinase Nek2 (Homo sapiens) (UniProt P51955); conditions: at 0.1 µM
T6 sequence (whole entry): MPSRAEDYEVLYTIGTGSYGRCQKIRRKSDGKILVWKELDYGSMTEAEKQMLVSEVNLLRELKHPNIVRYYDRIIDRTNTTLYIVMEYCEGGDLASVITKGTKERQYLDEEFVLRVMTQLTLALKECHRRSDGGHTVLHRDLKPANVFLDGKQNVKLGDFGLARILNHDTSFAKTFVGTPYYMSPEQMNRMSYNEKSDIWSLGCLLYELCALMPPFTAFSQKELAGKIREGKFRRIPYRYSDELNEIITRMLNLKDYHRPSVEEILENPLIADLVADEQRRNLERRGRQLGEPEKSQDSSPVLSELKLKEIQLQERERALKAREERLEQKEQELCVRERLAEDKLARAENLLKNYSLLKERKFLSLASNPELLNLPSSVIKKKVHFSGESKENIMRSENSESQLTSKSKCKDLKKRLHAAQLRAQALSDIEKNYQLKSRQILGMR

[15] = biological target: T6, Serine/threonine-protein kinase Nek2 (Homo sapiens); conditions: at 1 µM
[16] = biological target: Serine/threonine-protein kinase Nek6 (Homo sapiens) (UniProt Q9HC98); conditions: at 0.1 µM
Chain of Serine/threonine-protein kinase Nek6 (Homo sapiens) (Q9HC98 whole entry): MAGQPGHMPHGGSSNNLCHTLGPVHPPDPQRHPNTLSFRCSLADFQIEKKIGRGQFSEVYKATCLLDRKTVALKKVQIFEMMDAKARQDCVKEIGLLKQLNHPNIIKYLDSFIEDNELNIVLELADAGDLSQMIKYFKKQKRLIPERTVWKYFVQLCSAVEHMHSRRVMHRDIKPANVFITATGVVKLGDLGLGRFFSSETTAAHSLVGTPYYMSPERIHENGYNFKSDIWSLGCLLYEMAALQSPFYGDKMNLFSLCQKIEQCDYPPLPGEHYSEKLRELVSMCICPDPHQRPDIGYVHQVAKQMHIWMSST

[17] = biological target: Serine/threonine-protein kinase Nek6 (Homo sapiens) (UniProt Q9HC98); conditions: at 1 µM
[18] = biological target: Serine/threonine-protein kinase Nek7 (Homo sapiens) (UniProt Q8TDX7); conditions: at 0.1 µM
Chain of Serine/threonine-protein kinase Nek7 (Homo sapiens) (Q8TDX7 whole entry, looked up): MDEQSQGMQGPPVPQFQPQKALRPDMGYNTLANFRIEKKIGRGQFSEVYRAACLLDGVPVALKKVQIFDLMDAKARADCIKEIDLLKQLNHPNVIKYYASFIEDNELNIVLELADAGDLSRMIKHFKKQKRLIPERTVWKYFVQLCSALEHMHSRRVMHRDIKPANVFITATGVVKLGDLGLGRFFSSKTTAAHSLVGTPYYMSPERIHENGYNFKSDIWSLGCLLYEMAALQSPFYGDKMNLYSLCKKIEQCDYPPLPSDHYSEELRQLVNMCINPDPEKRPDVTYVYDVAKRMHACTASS

[19] = biological target: Serine/threonine-protein kinase Nek7 (Homo sapiens) (UniProt Q8TDX7); conditions: at 1 µM
[20] = biological target: T7, Serine/threonine-protein kinase Nek9 (Homo sapiens) (UniProt Q8TD19); conditions: at 0.1 µM;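 note: reported value is the mean percent inhibition of NEK9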
T7 sequence (whole entry): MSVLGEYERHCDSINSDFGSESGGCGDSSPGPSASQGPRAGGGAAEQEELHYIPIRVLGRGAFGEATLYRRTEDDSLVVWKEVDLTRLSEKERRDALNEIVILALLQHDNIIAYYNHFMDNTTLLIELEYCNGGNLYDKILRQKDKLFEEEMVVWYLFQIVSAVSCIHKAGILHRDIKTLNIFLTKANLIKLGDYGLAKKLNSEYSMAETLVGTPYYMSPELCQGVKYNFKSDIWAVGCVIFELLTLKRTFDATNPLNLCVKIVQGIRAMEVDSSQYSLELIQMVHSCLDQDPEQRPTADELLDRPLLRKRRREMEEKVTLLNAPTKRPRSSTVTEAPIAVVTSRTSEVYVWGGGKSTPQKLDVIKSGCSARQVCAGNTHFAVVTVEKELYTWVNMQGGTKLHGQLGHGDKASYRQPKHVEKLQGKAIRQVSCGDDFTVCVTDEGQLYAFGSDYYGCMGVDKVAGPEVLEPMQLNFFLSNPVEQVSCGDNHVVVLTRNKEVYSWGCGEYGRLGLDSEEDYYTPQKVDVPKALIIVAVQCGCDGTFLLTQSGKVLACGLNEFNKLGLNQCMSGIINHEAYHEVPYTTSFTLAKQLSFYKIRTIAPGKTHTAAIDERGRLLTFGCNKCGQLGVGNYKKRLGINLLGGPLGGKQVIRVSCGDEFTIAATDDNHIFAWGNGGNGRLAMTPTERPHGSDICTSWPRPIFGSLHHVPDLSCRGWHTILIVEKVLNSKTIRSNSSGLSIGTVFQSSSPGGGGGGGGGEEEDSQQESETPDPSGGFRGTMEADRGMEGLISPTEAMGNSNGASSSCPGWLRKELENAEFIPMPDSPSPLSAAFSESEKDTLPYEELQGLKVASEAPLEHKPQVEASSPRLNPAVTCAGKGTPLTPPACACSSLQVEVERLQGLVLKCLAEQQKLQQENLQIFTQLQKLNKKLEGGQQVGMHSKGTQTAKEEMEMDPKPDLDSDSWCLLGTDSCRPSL

Chain of Sphingosine kinase 1 (Homo sapiens) (Q9NYA1 whole entry): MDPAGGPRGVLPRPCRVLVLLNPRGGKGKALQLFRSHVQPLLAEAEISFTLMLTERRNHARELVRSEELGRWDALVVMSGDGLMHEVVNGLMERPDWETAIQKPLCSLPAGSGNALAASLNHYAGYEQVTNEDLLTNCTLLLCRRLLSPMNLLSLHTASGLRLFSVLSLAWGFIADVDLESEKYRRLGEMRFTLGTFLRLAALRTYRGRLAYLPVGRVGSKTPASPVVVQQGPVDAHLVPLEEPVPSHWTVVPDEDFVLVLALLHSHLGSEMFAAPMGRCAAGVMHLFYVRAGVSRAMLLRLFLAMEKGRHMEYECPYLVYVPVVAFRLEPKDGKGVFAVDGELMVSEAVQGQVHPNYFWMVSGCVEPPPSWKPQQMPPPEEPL

Cc1ccc2c(-c3ccnc(Nc4cccc(C(F)(F)F)c4)n3)c(-c3ccccc3)nn2n1
inhibition [1]: -0.04% | inhibition [2]: 0% | inhibition [3]: 0% | inhibition [4]: 1.2% | inhibition [5]: 3.98% | inhibition [6]: 1.79% | inhibition [7]: 5.16% | inhibition [8]: 4.63% | inhibition [9]: 8.3% | inhibition [10]: 7.46% | inhibition [11]: 6.22% | inhibition [12]: 3.11% | inhibition [13]: 2.67% | inhibition [14]: 6.28% | inhibition [15]: 3.74% | inhibition [16]: 6.41% | inhibition [17]: 1.67% | inhibition [18]: 0.74% | inhibition [19]: 5.29% | inhibition [20]: 8.93%
